# Glioma ERSR ind: inducers of ER stress response in human glioma cells | U87-MG GRP78 promoter luciferase reporter, 16 h | Potency, µM, for inactives: at the top dose activation, hits mostly activators | 0.02% of 420,000 active; active = well fitted curve in the direction sought with a large enough effect; inconclusive = small, poorly fitted or top-dose-only effect, or another doubt; inactive = no such curve, though single readings can be large; an effect the other way counts as inactive or inconclusive; also: potency is read from the fitted curve at half-maximal effect; series mostly up to about 76 µM; % of control where 0% means no effect; nearly all actives have a fitted effect of over 35% in size
#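 Stably transfected U87-MG glioma cells carrying a GRP78-based luciferase sensor; 16 h compound incubation. Luminescence end-point read 10 min after Bright-Glo addition at room temperature.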
# CtBP-E1A inh: inhibitors of CtBP/E1A interaction; AlphaScreen GST-E1A/His-CtBP binding, 1536-well; active compounds read low; activity change, % (concentration not given with the values); 0.49% of 340,000 active; AID 651724; also: % is scaled to controls: 0 for no effect and ±100 for the full control effect
#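 Homogeneous bead-based format: GST-tagged E1A captured on glutathione donor beads, His-tagged CtBP on nickel acceptor beads; compounds precede bead addition by 2 h at 37 °C.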
# Six1-Eya2 inh: inhibitors of human Six1/Eya2 interaction | 0.56% of 360,000 active | AlphaScreen GST-Six1/His-Eya2 binding, biochemical; active compounds read low | AID 651725 | activity change, % (no concentration beside the values); also: % is scaled to controls: 0 for no effect and ±100 for the full control effect
# Target sequence (O00167 whole entry, looked up): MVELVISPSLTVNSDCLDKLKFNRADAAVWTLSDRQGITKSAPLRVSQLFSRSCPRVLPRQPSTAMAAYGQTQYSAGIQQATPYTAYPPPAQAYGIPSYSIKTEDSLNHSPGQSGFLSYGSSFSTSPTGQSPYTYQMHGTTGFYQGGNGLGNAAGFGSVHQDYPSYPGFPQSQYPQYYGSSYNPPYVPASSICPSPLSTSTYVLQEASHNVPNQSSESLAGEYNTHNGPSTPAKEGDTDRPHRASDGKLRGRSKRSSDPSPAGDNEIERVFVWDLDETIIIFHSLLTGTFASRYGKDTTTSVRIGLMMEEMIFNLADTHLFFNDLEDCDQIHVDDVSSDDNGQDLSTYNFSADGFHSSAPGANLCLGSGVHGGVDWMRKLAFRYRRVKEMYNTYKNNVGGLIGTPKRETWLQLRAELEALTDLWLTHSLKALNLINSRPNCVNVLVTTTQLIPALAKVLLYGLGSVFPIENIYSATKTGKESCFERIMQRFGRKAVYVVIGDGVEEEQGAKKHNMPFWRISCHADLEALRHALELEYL
# Target sequence (Q15475 whole entry, looked up): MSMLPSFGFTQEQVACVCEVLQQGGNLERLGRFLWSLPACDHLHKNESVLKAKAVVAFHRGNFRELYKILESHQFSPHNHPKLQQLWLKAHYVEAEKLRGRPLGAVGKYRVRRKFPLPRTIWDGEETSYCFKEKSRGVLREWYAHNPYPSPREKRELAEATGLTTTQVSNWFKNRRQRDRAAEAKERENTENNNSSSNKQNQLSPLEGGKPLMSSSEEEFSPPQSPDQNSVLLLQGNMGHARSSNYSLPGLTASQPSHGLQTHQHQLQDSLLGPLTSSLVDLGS
#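 Homogeneous AlphaScreen proximity assay pairing GST-Six1 with His-tagged Eya2 (added as 5X mix: 250 nM and 500 nM) in 50 mM Tris pH 8.0, 300 mM NaCl, 1 mM TCEP. Glutathione donor and nickel acceptor beads; 1 h, 37 °C, dark.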
# Eya2 inh: blocks the phosphatase activity of human Eya2; Potency, µM (top dose mostly 76.9 µM), inactives show at the top dose activity, negative = inhibition, hits mostly inhibitors; O00167; 0.006% of 330,000 active; recombinant Eya2, OMFP fluorescence dephosphorylation (OMFP is methylfluorescein phosphate); also: potency is read from the fitted curve at half-maximal effect; % is scaled to controls: 0 for no effect and ±100 for the full control effect
#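 Eya2 protein (added as 0.2 uM solution) was preincubated with compound for 10 min at ambient temperature in 50 mM HEPES pH 7.5, 50 mM NaCl, 5 uM MgCl2, 0.05% BSA, 1 mM DTT. OMFP (added at 50 uM) then reacted 10 min; fluorescence read at 485/525 nm.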
# Numbers without * were called inactive; ? = inconclusive; · = not tested or not shown; ! = repeats disagree; [ ] = remark or other dose. Shown are actives, neighbours in structure and some others; about 0.58% of the full set was active somewhere. Rule as the data show it, unless noted: active = activity change below about -65%; inconclusive = mostly about -30% to -63%; inactive = weaker than that.
SMILES,Glioma ERSR ind,CtBP-E1A inh,Six1-Eya2 inh,Eya2 inh
COc1ccc(C(=O)/C=C/c2ccc(OC)c(CN3CCOCC3)c2)cc1,-1.6%,?,-21.1,-3.8%
COc1cccc(C=NNc2nnc(NN=Cc3cccc(OC)c3OC)c3ccccc23)c1OC,-0.4%,-86.4*,-78.4*,·
COc1ccc(/C=C/C(=O)c2ccc(O)cc2)cc1CN1CCOCC1,-2.6%,-85.8*,?,-2.3%
CNc1ccc(/C=C2\C=Cc3ccccc32)cc1Cl,0.0%,·,·,·
Cc1cc(-c2nnc3n2N=C(c2ccccc2)CS3)n[nH]1,-0.9%,?,?,29.2%
Cc1c(C(=O)NCC(C)(C)CN(C)C)cnn1-c1nccc(-c2ccccc2F)n1,0.2%,·,·,·
Cc1ccccc1NS(=O)(=O)c1ccc(S(=O)(=O)N2CCCC2)cc1,-1.6%,2.9,1.4,·
Cc1ccc(S(=O)(=O)Nc2cccc3cccnc23)c([N+](=O)[O-])c1,?,-80.1*,-90.9*,1.8%
CCCOCc1cc(CN2CCN(c3ccccc3OC)CC2)c(O)c2ncccc12,-3.0%,·,·,·
CC(C)CC(N)c1csc(Nc2cnccn2)n1 (centres undefined),-6.0%,-75.1*,?,·
O=C1NCCCC1C(=O)N/N=C/c1ccccc1O (centres undefined),1.4%,-71.5*,?,3.2%
O=Nc1c(O)[nH]c2ccc(F)cc12,0.4%,-4.6,-13.5,-7.8%
COC(=O)[C@@H]1CCCN1C(=O)c1cc(NC(=O)c2ccccc2)cc2ncn(C3CCCC3)c12,-2.6%,·,·,·
c1ccc(Oc2nc(-c3ccccn3)nc3ccccc23)cc1,18.4%,-94.2*,-78.5*,?
C/C=C(\C)C(=O)NCCN1Cc2ccccc2OC(c2ccccc2OC)C1 (centres undefined),4.9%,·,·,·
CC(=O)N(Cc1ccc2c(c1)OCO2)Cc1cc2ccc(C)cc2nc1-c1cccc(C)c1,-5.7%,·,·,·
CCCOc1ccc(C2C3=C(Nc4nc(N)[nH]c(=O)c42)c2ccccc2C3=O)cc1 (centres undefined),-4.3%,·,?,-12.5%
COc1cnc(-c2ccccn2)nc1N(C)C,-5.3%,-93.8*,-89.1*,3.3%
COC(=O)[C@@H]1CCCN1C(=O)c1c(OC)cc(=O)n2c1CCN(Cc1ccc3cccnc3c1)CC2,-3.2%,·,·,·
CC(C)(C)n1ncc2c(=O)n(Cc3c(Cl)ccc(Cl)c3Cl)cnc21,-2.8%,·,·,·
CN1CCN(S(=O)(=O)Cc2ccccc2Cl)CC1,2.0%,-0.4,1.4,5.1%
COc1ccc(CN2CCC3(CC2)c2ccccc2[C@@H](NC(=O)c2ccccc2OC)[C@@H]3O)cc1O,2.4%,·,·,·
COc1cc2cc(-c3ccc(O)cc3O)nc(C)c2cc1OC,1.0%,-86.0*,?,-5.9%
CN(C)c1ccc(N=c2sc3ccccc3n2C)cc1,4.4%,44.1,-84.2*,-8.5%
Cc1ccccc1NC(=S)N(Cc1ccccn1)Cc1ccccc1Cl,-2.7%,-2.7,-8.0,0.9%
SMILES,Glioma ERSR ind,CtBP-E1A inh,Six1-Eya2 inh,Eya2 inh
O=C(N/N=C/c1cc([N+](=O)[O-])ccc1O)c1c[nH]c2ccccc12,-2.4%,-78.0*,-85.9*,-5.2%
COC1=C(Nc2ccccc2)C(=O)c2ccccc2C1=O,-1.2%,-66.6*,-83.3*,-5.5%
O=C(NCc1cccnc1)c1cnn(-c2nccc(-c3cccs3)n2)c1C1CC1,2.0%,·,·,·
COc1ccc(N2CC(C(=O)N/N=C/c3cc([N+](=O)[O-])ccc3O)CC2=O)cc1 (centres undefined),-2.4%,-77.2*,-89.6*,2.9%
COc1ccc(Oc2nc(-c3ccccn3)nc3ccccc23)cc1,0.0%,-66.0*,-86.1*,?
COc1nccnc1NS(=O)(=O)c1ccc(NCc2cc(Br)ccc2O)cc1,4.4%,-73.3*,-77.2*,-4.6%
CC(=NNC(=S)Nc1cccc(C)c1)c1ccccn1,0.2%,2.9,-80.6*,·
Oc1ccc(COCc2ccccc2)c2cccnc12,-1.8%,-97.9*,-90.1*,-20.5%
Cc1c(C(=O)Nc2ccccc2)cn2c(nc3ccccc32)c1C#N,-2.9%,-16.3,-7.8,7.0%
COc1cccc2c(=O)cc(C)n(CC(=O)Nc3ccc(C)c(C)c3)c12,-2.4%,-70.2*,-93.7*,-2.1%
CCC(NC(=O)CCc1c(C)c2cc3c(-c4ccccc4)coc3cc2oc1=O)C(=O)O (centres undefined),-7.7%,-76.6*,-22.6,-10.0%
Cc1cccc(C(=O)NC(C(=O)Nc2nc(-c3ccccn3)cs2)C(C)C)c1 (centres undefined),-5.8%,·,?,1.6%
Cc1ccc2[nH]cc(C(O)c3c[nH]c4ccc(C)cc34)c2c1,-6.0%,·,·,·
CCN(C(C)=O)c1cnc(C=NNC(N)=S)c2ccccc12,-6.9%,?,-90.5*,·
COc1ccc(C(=O)N/N=C/c2cccc3cccnc23)cc1,4.5%,-92.5*,-90.2*,6.3%
Cc1oc(-c2ccccc2NC(=O)C2CCC2)nc1CNC(=O)c1c(F)ccc(F)c1F,-5.3%,·,·,·
O=C(NN=Cc1cc([N+](=O)[O-])ccc1O)c1cccc2ccccc12,-5.0%,-3.4,-91.6*,·
Cc1c(CCC(=O)N[C@@H](C)C(=O)O)c(=O)oc2cc3occ(-c4ccccc4)c3cc12,-3.7%,-76.6*,?,-6.5%
Cc1nn(-c2ccccc2)c2[nH]c(=O)c(CNc3ccc(N4CCOCC4)cc3)cc12,-9.2%,-69.1*,-69.7*,-13.8%
CNC(=O)N/N=C(\N)c1ccccn1,5.3%,·,-8.6,9.1%
O=c1oc2ccccc2c(O)c1Sc1c(O)c2ccccc2oc1=O,2.9%,-83.4*,-73.6*,·
O=C(CSc1ccc(-c2ccccn2)nn1)NC1CCCC1,10.9%,-75.8*,-88.0*,1.2%
CC1CCN(C2=C(NS(=O)(=O)c3ccc(Br)cc3)C(=O)c3ccccc3C2=O)CC1,-3.1%,·,-84.3*,-5.2%
c1ccc(-c2nc(N3CCCCCC3)c3ccccc3n2)nc1,-3.1%,-72.8*,-75.2*,2.8%
CCCCCCCCCCCCCCCC[n+]1ccc(C)cc1,-11.5%,·,·,·
SMILES,Glioma ERSR ind,CtBP-E1A inh,Six1-Eya2 inh,Eya2 inh
Cc1ncc2c(c1CNS(=O)(=O)N(C)C)CCN(C(=O)c1[nH]c3ccc(Cl)cc3c1C)C2,-4.2%,·,·,·
Cc1cccc(NC(=O)CSc2nnc(-c3n[nH]c4ccccc34)o2)c1,-0.5%,1.8,-13.2,-2.5%
COc1ccc(C(NC(C)=O)c2ccc3cccnc3c2O)cc1OC (centres undefined),-5.2%,·,·,·
COc1ccc(N/C=C/C(=O)C(F)(F)F)cc1,1.5%,-5.1,11.2,4.2%
Cc1cc2c(c(-c3ccc4nc(C)ccc4c3)c1)OC(CNC(=O)Cc1ccn(C)c1)C2 (centres undefined),-2.6%,·,·,·
COc1ccc(/C=N/NC(=O)c2ccncc2)cc1OC,-2.8%,0.0,7.6,1.3%
COc1cc(OC)c(OC)cc1/C=c1\[nH]c(=O)/c(=C/c2cc(OC)c(OC)cc2OC)[nH]c1=O,-1.7%,·,·,·
Nc1ccc(O)c2c1C(=O)c1ccccc1C2=O,-1.9%,-86.0*,-84.5*,-13.3%
NC(=S)N/N=C/c1ccc(OC(=O)c2cccnc2)cc1,-2.3%,6.6,-4.1,-3.5%
O=C(O)CSc1cccc2cccnc12,-4.3%,?,?,-1.2%

# Compound activity (PubChem BioAssay)
